{"source": "PubChem BioAssay (NCATS)", "note": "Results filed as inconclusive are left out. Entries that show only a call come without a potency. Calls of active or inactive are those of the source. Calls come from the whole dose curve; as a rule, active = well fitted inhibition curve with a large enough effect; inconclusive = small, poorly fitted or top-dose-only effect; inactive = flat fitted curve, though single readings scatter. Potency is the fitted concentration of half-maximal effect."}
{"system": "astro", "test": "Drug repurposing screens with cells derived from glioblastoma tumor samples (AID 1345199); note: nearly all actives have a fitted effect of over 40% in size", "conditions": "viability, ATP luminescence, 48 h; series mostly up to 45.9 µM", "procedure": "CD133+ cells were isolated from GBM patient biopsies and cultured as neurospheres. Neurospheres from four patients were used to screen the NCATS pharmaceutical collection (NPC) library of approved drugs and bioactive compounds. […] The neurospheres were incubated with drugs for 48 hours in 1536-well format, then assayed with an ATP content cell viability assay. […] These hits were cherry picked to confirm activity in the four original GBM lines screened plus three other slower growing GMB lines (unable to yield enough cells for a full primary screen). Variable activities of the confirmed primary hits in the different GBM patient lines were observed. The patient line 206 responded to the greatest number of compounds and line 923 responded to the least amount of active compounds."}
{"compound": "O=C(O)CCCCCCCC(=O)O", "Potency": "inactive"}
{"compound": "CN=C(NC#N)NCCSCc1nc[nH]c1C", "Potency": "inactive"}
{"compound": "CSc1ccc(C(=O)c2[nH]c(=O)[nH]c2C)cc1", "Potency": "inactive"}
{"compound": "CCNC(=O)N1CCN(CCCC(c2ccc(F)cc2)c2ccc(F)cc2)CC1", "Potency": "inactive"}
{"compound": "CCN(CC)CCCN(c1ccccc1)C1Cc2ccccc2C1", "Potency": "12.6 µM (active)"}
{"compound": "CCCCCN(CCCCC)C(=O)C(CCC(=O)O)NC(=O)c1ccc(Cl)c(Cl)c1", "note": "(stereo not given)", "Potency": "inactive"}
{"compound": "CCCN(CCC)C(=O)C(CCC(=O)O)NC(=O)c1ccccc1", "note": "(stereo not given)", "Potency": "inactive"}
{"compound": "CN(C)CC/C=C1\\c2ccccc2COc2ccccc21", "Potency": "inactive"}
{"compound": "CCc1c(C)[nH]c2c1C(=O)C(CN1CCOCC1)CC2", "note": "(stereo not given)", "Potency": "inactive"}
{"compound": "COc1ccc2c(c1OC)C(=O)O[C@@H]2[C@H]1c2c(cc3c(c2OC)OCO3)CCN1C", "Potency": "inactive"}
{"compound": "Cc1ccc(S(=O)(=O)NC(=O)NN2CCCCCC2)cc1", "Potency": "inactive"}
{"compound": "c1cnc(N2CCN(Cc3ccc4c(c3)OCO4)CC2)nc1", "Potency": "inactive"}
{"compound": "CC(=O)[C@@]1(O)CC[C@H]2[C@@H]3CCC4=CC(=O)CC[C@]4(C)[C@H]3CC[C@@]21C", "Potency": "inactive"}
{"compound": "NC(=O)c1cn(Cc2c(F)cccc2F)nn1", "Potency": "inactive"}
{"compound": "OCCN1CCN(CC/C=C2/c3ccccc3Sc3ccc(C(F)(F)F)cc32)CC1", "Potency": "31.6 µM (active)"}
{"compound": "c1ccc2c(c1)CCCC2C1=NCCN1", "note": "(stereo not given)", "Potency": "inactive"}
{"compound": "CC1=NS(=O)(=O)c2cc(Cl)ccc2N1", "Potency": "inactive"}
{"compound": "CN1C(=O)CC[C@H]1c1cccnc1", "Potency": "inactive"}
{"compound": "COc1cc2c(cc1OC)-c1cc(=Nc3c(C)cc(C)cc3C)n(C)c(=O)n1CC2", "Potency": "17.8 µM (active)"}
{"compound": "Nc1c2c(nc3ccccc13)CCCC2O", "note": "(stereo not given)", "Potency": "inactive"}
{"compound": "NC(=O)N1c2ccccc2C=Cc2ccccc21", "Potency": "inactive"}
{"compound": "NC/C=C/C(=O)O", "Potency": "inactive"}
{"compound": "CC(=O)[C@]1(O)Cc2c(O)c3c(c(O)c2[C@@H](O[C@H]2C[C@H](N)[C@H](O)[C@H](C)O2)C1)C(=O)c1ccccc1C3=O", "Potency": "0.398 µM (active)"}
{"compound": "Brc1c(NC2=NCCN2)ccc2nccnc12", "Potency": "inactive"}
{"compound": "CN1C[C@H](C(=O)N[C@]2(C)O[C@@]3(O)[C@@H]4CCCN4C(=O)[C@H](Cc4ccccc4)N3C2=O)C[C@@H]2c3cccc4[nH]cc(c34)C[C@H]21", "Potency": "inactive"}
{"compound": "CNCCC(Oc1ccccc1OC)c1ccccc1", "note": "(stereo not given)", "Potency": "inactive"}
{"compound": "CC(=O)OCC1=C(C(=O)O)N2C(=O)[C@@H](NC(=O)Cc3cccs3)[C@H]2SC1", "Potency": "inactive"}
{"compound": "O=C(O)CP(=O)(O)O", "Potency": "inactive"}
{"compound": "O=C1CC2(CCCC2)CC(=O)N1CCCCN1CCN(c2ncccn2)CC1", "Potency": "inactive"}
{"compound": "CC(C)NNC(=O)c1ccncc1", "Potency": "inactive"}
{"compound": "CCn1nc(C(=O)O)c(=O)c2cc3c(cc21)OCO3", "Potency": "inactive"}
{"compound": "COCCOC(=O)C1=C(C)NC(C)=C(C(=O)OC(C)C)C1c1cccc([N+](=O)[O-])c1", "note": "(stereo not given)", "Potency": "inactive"}
{"compound": "O=C(O)CN(CCN(CC(=O)O)CC(=O)O)CCN(CC(=O)O)CC(=O)O", "Potency": "inactive"}
{"compound": "COc1ccc(CN(CCN(C)C)c2ccccn2)cc1", "Potency": "inactive"}
{"compound": "CN(C)CCN(Cc1cccs1)c1ccccn1", "Potency": "inactive"}
{"compound": "CN1CCN(C2=Nc3ccccc3Oc3ccc(Cl)cc32)CC1", "Potency": "inactive"}
{"compound": "OC(CCN1CCCCC1)(c1ccccc1)C1CCCCC1", "note": "(stereo not given)", "Potency": "inactive"}
{"compound": "C[C@]12CC[C@@H]3c4ccc(O)cc4C[C@@H](CCCCCCCCCS(=O)CCCC(F)(F)C(F)(F)F)[C@H]3[C@@H]1CC[C@@H]2O", "note": "(stereo not given in full)", "Potency": "inactive"}
{"compound": "CCCN1C[C@H](CSC)C[C@@H]2c3cccc4[nH]cc(c34)C[C@H]21", "Potency": "inactive"}
{"compound": "COC(=O)[C@H]1[C@H]2C[C@@H]3c4[nH]c5cc(OC)ccc5c4CCN3C[C@H]2C[C@@H](OC(=O)c2cc(OC)c(OC)c(OC)c2)[C@@H]1OC", "Potency": "inactive"}
